Reference: PubChem BioAssay
Potency and affinity values are given separately. Results filed as inconclusive are left out. The source made the active and inactive calls. The rule behind the calls is not given here.

Assay: NIH:OVCAR-3 ovarian cancer cell cytotoxicity, dose response, PAX8 inhibitor project, plate reader, dry powder samples (AID 743044)
Details: NIH:OVCAR-3 ovarian cancer cell viability; max activity: at 35 µM, hits give low values unless noted; series mostly up to 50 µM; activity change, negative = cytotoxicity: at the top concentration
For C[C@@H]1CN([C@@H](C)CO)C(=O)c2cc(NC(=O)Nc3ccc(C(F)(F)F)cc3)ccc2O[C@@H](C)CCCCO[C@@H]1CN(C)Cc1ccncc1, the max activity was 59.3% [at 2.1 µM, hits give low values] (inactive).
In the case of C[C@@H]1CCCCO[C@@H](CN(C)Cc2ccc(C(F)(F)F)cc2)[C@H](C)CN([C@H](C)CO)C(=O)c2cc(NS(=O)(=O)c3ccccc3)ccc2O1, the max activity is reported as -29.5% (inactive).
With N#C[C@@H]1[C@@H](c2ccc(-c3cccc(F)c3)cc2)[C@H](CO)N1C(=O)NC1CCCC1 the max activity was 15.7% [at 0.26 µM, hits give low values] (inactive).
For C[C@@H]1CN([C@H](C)CO)C(=O)c2cc(NC(=O)Nc3ccc(F)cc3)ccc2O[C@@H](C)CCCCO[C@H]1CN(C)C(=O)C1CCCCC1, the max activity was 11.9% [at 16 µM, hits give low values] (inactive).

Assay: IOSE-T80 ovarian epithelial cell cytotoxicity, dose response, cytotoxicity control for PAX8 inhibitor project, plate reader, dry powder samples (AID 743045);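 note: 0% = neutral control median and -100% = positive control median; more negative values mean more cell killing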
Details: IOSE-T80 ovarian epithelial cells; series mostly up to 35 µM; activity change, negative = cytotoxicity: at the top concentration
In the case of C[C@H](CO)N1C[C@H](C)[C@@H](CN(C)Cc2ccc(Cl)c(Cl)c2)Oc2ccc(NC(=O)Nc3ccc(C(F)(F)F)cc3)cc2CC1=O, the “activity change, negative = cytotoxicity” value is reported as 7.9% (inactive).
For O=C(C[C@@H]1CC[C@@H]2[C@H](COC[C@H](O)CN2Cc2ccc3c(c2)OCO3)O1)Nc1ccc(-c2ccccc2)cc1, the “activity change, negative = cytotoxicity” value was 11.5% (inactive).
For COc1cccc(-c2ccc([C@H]3[C@@H](CO)N(C(=O)c4ccccn4)[C@H]3C#N)cc2)c1, the “activity change, negative = cytotoxicity” value was 14.4% (inactive).
With C[C@@H]1CCCCO[C@@H](CN(C)Cc2ccc(C(F)(F)F)cc2)[C@H](C)CN([C@H](C)CO)C(=O)c2cc(NC(=O)c3ccccc3)ccc2O1 the “activity change, negative = cytotoxicity” value was 23.5% (inactive).
For COc1ccc(NC(=O)N2CCCCN3[C@H](CO)[C@H](c4ccc(C#Cc5ccccc5)cc4)[C@H]3C2)cc1, the “activity change, negative = cytotoxicity” value was 11.1% (inactive).
In the case of C[C@H]1CCCCO[C@H](CN(C)C(=O)Nc2ccc(C(F)(F)F)cc2)[C@@H](C)CN([C@@H](C)CO)C(=O)c2cc(NS(=O)(=O)c3ccccc3)ccc2O1, the “activity change, negative = cytotoxicity” value is reported as 12.1% (inactive).
With C[C@@H]1CN([C@@H](C)CO)C(=O)c2cc(NC(=O)Cc3ccccc3)ccc2O[C@@H](C)CCCCO[C@@H]1CN(C)Cc1ccc(C(F)(F)F)cc1 the “activity change, negative = cytotoxicity” value was 10.3% (inactive).
With C[C@@H]1CN([C@@H](C)CO)C(=O)Cc2cc(NC(=O)C3CCCCC3)ccc2O[C@H]1CN(C)Cc1ccc(Cl)c(Cl)c1 the “activity change, negative = cytotoxicity” value was 0.192% (inactive).
With C[C@@H]1CN([C@H](C)CO)C(=O)c2cc(NS(=O)(=O)c3ccccc3)ccc2O[C@@H](C)CCCCO[C@@H]1CN(C)Cc1ccc(Cl)c(Cl)c1 the “activity change, negative = cytotoxicity” value was 14.7% (inactive).
In the case of C[C@@H]1CN([C@H](C)CO)C(=O)c2cc(NC(=O)Nc3ccc(C(F)(F)F)cc3)ccc2O[C@@H](C)CCCCO[C@H]1CN(C)C(=O)Nc1ccc(C(F)(F)F)cc1, the “activity change, negative = cytotoxicity” value is reported as 23.5% (inactive).
In the case of Cc1cccc(S(=O)(=O)N2CC[C@@H]3[C@H](CO)N(C)c4ccc(C#Cc5ccc(F)cc5)cc4[C@@H]32)c1, the “activity change, negative = cytotoxicity” value is reported as 8.85% [at 30 µM] (inactive).
In the case of O=C(C[C@H]1CC[C@@H]2[C@H](COC[C@H](O)CN2S(=O)(=O)c2cccc(F)c2)O1)Nc1ccc(-c2ccccc2)cc1, the “activity change, negative = cytotoxicity” value is reported as 45.4% (inactive).
In the case of C[C@H]1CCCCO[C@H](CN(C)C(=O)Nc2cccc3ccccc23)[C@@H](C)CN([C@@H](C)CO)C(=O)c2cc(NS(=O)(=O)c3ccc(F)cc3)ccc2O1, the “activity change, negative = cytotoxicity” value is reported as 18.8% (inactive).
With C[C@H]1CN([C@@H](C)CO)C(=O)c2c(c3ccccc3n2C)-c2ccccc2CO[C@@H]1CN(C)Cc1cccc(C(F)(F)F)c1 the “activity change, negative = cytotoxicity” value was 31.2% (inactive).
In the case of CN(C[C@H]1N[C@@H](CO)[C@@H]1c1ccc(-c2cccc(F)c2)cc1)S(C)(=O)=O, the “activity change, negative = cytotoxicity” value is reported as 16.6% (inactive).
For C[C@@H]1CN([C@@H](C)CO)C(=O)Cc2cc(NS(=O)(=O)c3ccc(Cl)cc3)ccc2O[C@H]1CN(C)Cc1ccc(Cl)c(Cl)c1, the “activity change, negative = cytotoxicity” value was 10.9% (inactive).
In the case of Cc1ccccc1-c1ccc([C@@H]2[C@@H](CO)N3CCCCN(C(=O)NC4CCCC4)C[C@H]23)cc1, the “activity change, negative = cytotoxicity” value is reported as 52.8% (inactive).
In the case of Cc1ccc(S(=O)(=O)Nc2ccc3c(c2)C(=O)N([C@H](C)CO)C[C@@H](C)[C@H](CN(C)S(=O)(=O)c2ccc(C)cc2)OCCCC[C@H](C)O3)cc1, the “activity change, negative = cytotoxicity” value is reported as 6.49% (inactive).
For C[C@@H]1CCCCO[C@@H](CN(C)Cc2ccc(Cl)c(Cl)c2)[C@H](C)CN([C@H](C)CO)C(=O)c2cc(NS(=O)(=O)c3ccc(Cl)cc3)ccc2O1, the “activity change, negative = cytotoxicity” value was 6.25% (inactive).
For COc1ccc(S(=O)(=O)Nc2ccc3c(c2)C(=O)N([C@H](C)CO)C[C@H](C)[C@@H](CN(C)S(=O)(=O)c2ccc(F)cc2)OCCCC[C@H](C)O3)cc1, the “activity change, negative = cytotoxicity” value was 6.72% (inactive).
In the case of C[C@@H]1CCCCO[C@@H](CN(C)C(=O)Nc2ccc(F)cc2)[C@H](C)CN([C@H](C)CO)C(=O)c2cc(NS(=O)(=O)c3ccc(Cl)cc3)ccc2O1, the “activity change, negative = cytotoxicity” value is reported as 1.36% (inactive).
